The nature of assay [1]: NCI Yeast Anticancer Drug Screen. Data for the rad50 strain (AID 155).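 Note: 0% = growth of vehicle-only cultures of the same strain.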 As to conditions: S. cerevisiae rad50 strain growth inhibition, stronger effect = higher value. The essentials:
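Vehicle-treated cultures provide the reference for the growth inhibition reported for compound-exposed, repair-deficient yeast.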

The nature of assay [2]: NCI Yeast Anticancer Drug Screen. Data for the mec2-1 strain (AID 157). The following applies: S. cerevisiae mec2-1 strain, stronger effect = higher value. The essentials: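 Test agents were screened against the mec2-1 yeast strain, with defined DNA repair or cell cycle alteration. Growth was scored as inhibition against vehicle-only controls.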
Assay [3] in a line: NCI Yeast Anticancer Drug Screen. Data for the sgs1 mgt1 strain (AID 161).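 Note: 0% = growth of cultures given vehicle only.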 The following applies: S. cerevisiae sgs1 mgt1 strain, stronger effect = higher value. In short, it runs like this:
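Genetically altered yeast, compound exposure, growth inhibition relative to vehicle.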

A short description of assay [4]: NCI Yeast Anticancer Drug Screen. Data for the cln2 rad14 strain (AID 165).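 Note: 0% = growth equal to vehicle treated cultures.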 As to conditions: S. cerevisiae cln2 rad14 strain, stronger effect = higher value. In short, it runs like this:
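Growth of compound-exposed yeast (cln2 rad14 genotype) measured and expressed as inhibition relative to vehicle.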

Assay [5] in a line: NCI Yeast Anticancer Drug Screen. Data for the bub3 strain (AID 167). The following applies: S. cerevisiae bub3 mutant strain, stronger effect = higher value. In short, it runs like this:
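Mutant yeast screening strain plus compound; vehicle-treated cultures serve as the 0% inhibition reference.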

A short description of assay [6]: NCI Yeast Anticancer Drug Screen. Data for the mlh1 rad18 strain (AID 175). The following applies: S. cerevisiae mlh1 rad18 strain growth inhibition, stronger effect = higher value. In short, it runs like this:
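In this whole-cell yeast screen, a strain with altered DNA damage repair is challenged with compound, and its growth is measured against matched vehicle-treated controls.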

Where [7] appears, read: at 5.0 µM (retest, dose inferred, filed as 0.5).
[8] abbreviates: at 50.0 µM (retest, dose inferred, filed as 5.0).

Drawing on PubChem BioAssay (NCI), this text covers growth inhibition for eight compounds.

Each structure is given as a SMILES string. Where “and” joins values, the source holds several entries; their conditions need not be identical. Identical values can stand only once. This is part of a sample that, as a whole, favours compounds with a hit. Of some 79,000 tested, about 15% had one in any assay. More than one record can exist for a structure, and the calls need not agree. Calls of active or inactive are those of the source. Cut-off read from the data, not from the text of the source: active = growth inhibition above about 70%; inactive = the rest.

Regarding `CCCCCCCCCCCCSC(=NC)NC`, the growth inhibition in assay [1] (setting [7]) is 65% (inactive) and 27% (inactive); in assay [1] (setting [8]), 99% (active) and 98% (active); in assay [1] (at 50.0 µM), 99.5% (active) and 99.4% (active); in assay [2] (setting [7]) it was 48% (inactive) and 19% (inactive); in assay [2] (setting [8]), 100% (active) and 98% (active); in assay [2] (at 50.0 µM), 99.7% (active) and 99.5% (active). Besides, the growth inhibition was 80% (active) and 65% (inactive) in assay [3] (setting [7]); 99% (active) in assay [3] (setting [8]); 99.4% (active) and 99.1% (active) in assay [3] (at 50.0 µM); 4% (inactive) and -9% (inactive) in assay [4] (setting [7]); 99% (active) in assay [4] (setting [8]); 96.2% (active) and 98% (active) in assay [4] (at 50.0 µM). The growth inhibition in assay [5] (setting [7]) is 91% (active) and 46% (inactive); in assay [5] (setting [8]), 100% (active); in assay [5] (at 50.0 µM) it was 99.5% (active) and 99% (active); in assay [6] (setting [7]) it was 27% (inactive) and 24% (inactive); in assay [6] (setting [8]) it was 99% (active) and 98% (active); in assay [6] (at 50.0 µM), 99.1% (active) and 98.8% (active).
Take `CN(C)CCCN=c1c2ccccc2n(O)c2cccc([N+](=O)[O-])c12`: the growth inhibition in assay [1] (setting [7]) was 6% (inactive); in assay [1] (setting [8]), 2% (inactive); in assay [1] (at 50.0 µM), 72.5% (active); in assay [2] (setting [7]) it was 23% (inactive); in assay [2] (setting [8]), -4% (inactive); in assay [2] (at 50.0 µM) it was 26.8% (inactive). Further, the growth inhibition in assay [3] (setting [7]) is 2% (inactive); in assay [3] (setting [8]), -1% (inactive); in assay [3] (at 50.0 µM), 46.9% (inactive); in assay [4] (setting [7]), 11% (inactive); in assay [4] (setting [8]), 8% (inactive); in assay [4] (at 50.0 µM), 22.4% (inactive). Besides, the growth inhibition in assay [5] (setting [7]) was 9% (inactive); in assay [5] (setting [8]) it was -10% (inactive); in assay [5] (at 50.0 µM), 45.4% (inactive); in assay [6] (setting [7]), 7% (inactive); in assay [6] (setting [8]), 6% (inactive); in assay [6] (at 50.0 µM), -31.7% (inactive).
For `CCN(CC)c1ccc(/C=C/c2ccnc3ccccc23)cc1`, the growth inhibition in assay [1] (setting [7]) was -11% (inactive) and 0% (inactive); in assay [1] (setting [8]), 95% (active) and 98% (active); in assay [1] (at 50.0 µM) it was 99% (active) and 98.3% (active); in assay [2] (setting [7]) it was -3% (inactive) and 1% (inactive); in assay [2] (setting [8]), 98% (active) and 99% (active); in assay [2] (at 50.0 µM), 99% (active) and 97.8% (active). Further, the growth inhibition is 4% (inactive) and -3% (inactive) in assay [3] (setting [7]); 94% (active) and 98% (active) in assay [3] (setting [8]); 99.1% (active) and 98.5% (active) in assay [3] (at 50.0 µM); -10% (inactive) and 7% (inactive) in assay [4] (setting [7]); 97% (active) and 98% (active) in assay [4] (setting [8]); 98.6% (active) and 97.5% (active) in assay [4] (at 50.0 µM). Further, the growth inhibition was 28% (inactive) and -4% (inactive) in assay [5] (setting [7]); 98% (active) and 99% (active) in assay [5] (setting [8]); 98.7% (active) and 98.3% (active) in assay [5] (at 50.0 µM); 17% (inactive) and 16% (inactive) in assay [6] (setting [7]); 97% (active) and 98% (active) in assay [6] (setting [8]); 98.3% (active) and 97.4% (active) in assay [6] (at 50.0 µM).
Turning to `C=CC(=O)OCCOc1ccc(Cl)cc1Cl`, the growth inhibition in assay [1] (setting [7]) was 1% (inactive); in assay [1] (setting [8]), 98% (active); in assay [1] (at 50.0 µM), 57.2% (inactive); in assay [2] (setting [7]), 2% (inactive); in assay [2] (setting [8]) it was 99% (active); in assay [2] (at 50.0 µM), 30.4% (inactive). Further, the growth inhibition in assay [3] (setting [7]) is 6% (inactive); in assay [3] (setting [8]) it was 98% (active); in assay [3] (at 50.0 µM), 73.2% (active); in assay [4] (setting [7]), -1% (inactive); in assay [4] (setting [8]), 94% (active); in assay [4] (at 50.0 µM) it was -28.1% (inactive). The growth inhibition in assay [5] (setting [7]) was 12% (inactive); in assay [5] (setting [8]), 97% (active); in assay [5] (at 50.0 µM), 24.2% (inactive); in assay [6] (setting [7]), 24% (inactive); in assay [6] (setting [8]), 98% (active); in assay [6] (at 50.0 µM) it was 83.9% (active).
`COc1ccc2c(c1)c[n+](C)c1c3cc(OC)c(OC)cc3ccc21`: the growth inhibition in assay [1] (setting [7]) is 17% (inactive); in assay [1] (setting [8]) it was 23% (inactive); in assay [1] (at 50.0 µM), 5.2% (inactive) and 37.6% (inactive); in assay [2] (setting [7]), 23% (inactive); in assay [2] (setting [8]) it was 20% (inactive); in assay [2] (at 50.0 µM), 2.8% (inactive) and 35.4% (inactive). For the same compound, the growth inhibition in assay [3] (setting [7]) is -21% (inactive); in assay [3] (setting [8]), 47% (inactive); in assay [3] (at 50.0 µM), 43.2% (inactive) and 48.9% (inactive); in assay [4] (setting [7]), -12% (inactive); in assay [4] (setting [8]), -8% (inactive); in assay [4] (at 50.0 µM) it was 34.6% (inactive) and 13.8% (inactive). For the same compound, the growth inhibition in assay [5] (setting [7]) is 8% (inactive); in assay [5] (setting [8]), 61% (inactive); in assay [5] (at 50.0 µM), 25.9% (inactive) and 19.1% (inactive); in assay [6] (setting [7]) it was 16% (inactive); in assay [6] (setting [8]) it was 19% (inactive); in assay [6] (at 50.0 µM), -19.9% (inactive) and 32.5% (inactive).
In the case of `NC(=O)NC(=O)C(Cc1ccc(Cl)cc1)c1ccccc1` (centres undefined), the growth inhibition in assay [1] (setting [7]) was -1% (inactive); in assay [1] (setting [8]), 17% (inactive); in assay [1] (at 50.0 µM) it was -15% (inactive); in assay [2] (setting [7]), -6% (inactive); in assay [2] (setting [8]), 8% (inactive); in assay [2] (at 50.0 µM), -13.2% (inactive). Also, the growth inhibition in assay [3] (setting [7]) is 1% (inactive); in assay [3] (setting [8]) it was 7% (inactive); in assay [3] (at 50.0 µM), -5.75% (inactive); in assay [4] (setting [7]), 4% (inactive); in assay [4] (setting [8]) it was 19% (inactive); in assay [4] (at 50.0 µM), -65.7% (inactive). In addition, the growth inhibition in assay [5] (setting [7]) is 6% (inactive); in assay [5] (setting [8]), 20% (inactive); in assay [5] (at 50.0 µM), -52.6% (inactive); in assay [6] (setting [7]) it was -13% (inactive); in assay [6] (setting [8]), 5% (inactive); in assay [6] (at 50.0 µM), 2.15% (inactive).
For the compound `O=C(O)CSCc1ccc(Cl)cc1`, the growth inhibition was -2% (inactive) in assay [1] (setting [7]); 1% (inactive) in assay [1] (setting [8]); 3.7% (inactive) in assay [1] (at 50.0 µM); 2% (inactive) in assay [2] (setting [7]); -3% (inactive) in assay [2] (setting [8]); -32.9% (inactive) in assay [2] (at 50.0 µM). Besides, the growth inhibition was 2% (inactive) in assay [3] (setting [7]); 1% (inactive) in assay [3] (setting [8]); -9.3% (inactive) in assay [3] (at 50.0 µM); 0% (inactive) in assay [4] (setting [7]); -7% (inactive) in assay [4] (setting [8]); 29.3% (inactive) in assay [4] (at 50.0 µM). Also, the growth inhibition was 2% (inactive) in assay [5] (setting [7]); 4% (inactive) in assay [5] (setting [8]); 6.1% (inactive) in assay [5] (at 50.0 µM); -1% (inactive) in assay [6] (setting [7]); -3% (inactive) in assay [6] (setting [8]); -6.45% (inactive) in assay [6] (at 50.0 µM).
For `COC(=O)C(CC(C)=O)CS(=O)(=O)CC(=O)C(=O)Nc1cccc([N+](=O)[O-])c1` (centres undefined), the growth inhibition is 4% (inactive) in assay [1] (setting [7]); 98% (active) in assay [1] (setting [8]); 99.5% (active) in assay [1] (at 50.0 µM); 3% (inactive) in assay [2] (setting [7]); 99% (active) in assay [2] (setting [8]); 99.5% (active) in assay [2] (at 50.0 µM). Moreover, the growth inhibition is 7% (inactive) in assay [3] (setting [7]); 99% (active) in assay [3] (setting [8]); 99.2% (active) in assay [3] (at 50.0 µM); 3% (inactive) in assay [4] (setting [7]); 98% (active) in assay [4] (setting [8]); 98.2% (active) in assay [4] (at 50.0 µM). Also, the growth inhibition in assay [5] (setting [7]) is 5% (inactive); in assay [5] (setting [8]), 98% (active); in assay [5] (at 50.0 µM) it was 99.2% (active); in assay [6] (setting [7]) it was -2% (inactive); in assay [6] (setting [8]), 98% (active); in assay [6] (at 50.0 µM) it was 99.2% (active).
